Inconclusive results are not listed. Active and inactive are the calls of the source. The call rests on the fitted dose curve; in most records, active means well fitted inhibition curve with a large enough effect; inconclusive means small, poorly fitted or top-dose-only effect; inactive means flat fitted curve, though single readings scatter.

Experiment in all cases: qHTS profiling for inhibitors of Plasmodium falciparum proliferation (AID 504749); further: nearly all actives have a fitted effect of over 60% in size
Common to all, as to settings: P. falciparum in erythrocytes, SYBR Green DNA, 72 h; series mostly up to 12.8 µM
On the technique in general: In qHTS, concentration-response curves come from the screen itself.

Assay [1] has as its system AA1029. The essentials: (§1)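 Fluorescence of SYBR Green-bound parasite DNA, read at 485/535 nm, served as the growth measure. Infected erythrocytes were cultured with compound 72 h; artemisinin (0.29 uM) and DMSO wells defined the normalization range.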
Assay [2] deals with ATS95. The procedure, abridged:
as §1

The subject of assay [3] is CP192. The procedure, abridged: as §1
Assay [4] relates to CP201. The procedure, abridged:
as §1

For assay [5], the system named is CP211. The essentials:
as §1

Assay [6] has as its system CP260. The procedure, abridged: as §1
In assay [7] the test system is CP262. The procedure, abridged:
as §1

In assay [8] the test system is CP266. The essentials: as §1
For assay [9], the system named is CP269. The essentials: as §1
Assay [10] deals with CP286. The procedure, abridged: as §1
In assay [11] the test system is CP291. The procedure, abridged:
as §1

The test system of assay [12] is CP305. The procedure, abridged: as §1
Assay [13] concerns CP325. The essentials:
as §1

Assay [14] relates to DIV14. The procedure, abridged: as §1
Assay [15] relates to DIV30. The procedure, abridged: as §1
The subject of assay [16] is Dd2. The procedure, abridged:
as §1

For assay [17], the system named is ICS. The procedure, abridged:
as §1

Assay [18] deals with P93_24. The essentials: as §1
In assay [19] the test system is PC15. The essentials:
as §1

For assay [20], the system named is TAB165. The essentials:
as §1
Potency means the concentration at half of the fitted maximal effect.

On to `C#C[C@]1(O)CC[C@@H]2[C@H]3CCC4=CCCC[C@@H]4[C@@H]3CC[C@@]21C`, for which the Potency entry in assay [1], in [2], in assay [3], in [4], in assay [5] and in assay [6] was “inactive” throughout. Moreover, the Potency entry in assay [7], in assay [8], in [9], in assay [10], in assay [11] and in assay [12] was “inactive” throughout. In addition, the Potency entry in [13], in assay [14], in assay [15], in assay [16], in assay [17] and in assay [18] was “inactive” throughout. The Potency result in assay [19] and in assay [20] was “inactive” in each case.

Turning to `CN1CCN([C@@H](c2ccccc2)c2ccc(Cl)cc2)CC1`, the Potency entry in assay [3], in assay [5], in assay [6], in [7], in assay [8] and in [9] was “inactive” each time. For the same compound, the Potency result in assay [10], in [12], in assay [13] and in assay [19] was “inactive” throughout. Further, the Potency in assay [14] was 2.28 µM (active); in assay [17], 3.16 µM (active).

Consider `CN1CCC[C@@H](CC2c3ccccc3Sc3ccccc32)C1`, for which the Potency result in [3], in [5], in assay [7], in assay [8], in [9] and in assay [13] was “inactive” each time. Also, the Potency in assay [14] is 2.28 µM (active).

These data come from PubChem BioAssay (NCATS).
